Source: PubChem BioAssay (Tox21)
Results filed as inconclusive are left out. Activity calls are given as the source filed them. Calls follow the shape of the dose curve; as a rule, active = well fitted cell-killing curve with a large enough effect in the repeat runs; inconclusive = weak or mixed curves, or effect the other way; inactive = flat fitted curve, though single readings scatter.

experiment: cAMP Responsive Elements (CRE) small molecule agonists, cell-based qHTS assay: qHTS cell viability counter screen (AID 2060914); conditions: CRE-bla HEK293T viability, CellTiter-Glo luminescence, 5 h; series mostly up to 92.4 µM; activity change, negative = cytotoxicity: at the top concentration;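 also: viability read after 3 h of compound exposure; nearly all actives have a fitted effect of over 50% in size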
How it was run: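 CRE-bla HEK 293T cells, plated 18 h at 37 °C, were exposed to compounds for 3 h at 37 °C/5% CO2. Viability was then measured in the same wells by CellTiter-Glo luminescence after 30 min at room temperature.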
% is scaled to controls: 0 for no effect and ±100 for the full control effect; potency is read from the fitted curve at half-maximal effect.

Compound | Potency | activity change, negative = cytotoxicity
Cc1cc2c(C(C)C)c(O)c(O)c(C=O)c2c(O)c1-c1c(C)cc2c(C(C)C)c(O)c(O)c(C=O)c2c1O | 26.6 µM (active) | –
Cc1ccccc1OCC(O)CO (stereo not given) | – | -4.35% [at 42.5 µM] (inactive)
Brc1cc(Oc2cc(Br)c(Br)c(Br)c2Br)c(Br)c(Br)c1Br | inactive | –
COC(=O)c1sccc1S(N)(=O)=O | – | 1.84% (inactive)
Cc1c(C(C)C)c(=O)n(-c2ccccc2)n1C | – | 7.52% [at 42.5 µM] (inactive)
Cc1c2ccccc2c(C)c2c1ccc1ccccc12 | inactive | –
C[C@]12CC[C@@H]3c4ccc(O)cc4CC[C@H]3[C@@H]1CC[C@@H]2OC(=O)CCC1CCCC1 | – | 3.27% [at 42.5 µM] (inactive)
CC(CCc1ccc2c(c1)OCO2)NN (stereo not given) | – | -5.01% [at 42.5 µM] (inactive)
CCCCCCCCOC(=O)c1cc(O)c(O)c(O)c1 | – | -23.5% (inactive)
CC(=O)CC(=O)Nc1ccc2[nH]c(=O)[nH]c2c1 | – | 3.52% (inactive)
C=C(C)C(=O)OCCOCCOCCOC(=O)C(=C)C | inactive | –
CC(C)NC[C@@H](O)COc1cccc2ccccc12 | – | -0.0115% [at 42.5 µM] (inactive)
O=C(Oc1ccccc1)c1ccccc1C(=O)Oc1ccccc1 | – | -11.3% (inactive)
O=C(O)c1ccccc1OP(=O)(O)O | – | -8.62% [at 42.5 µM] (inactive)
O=C(O)CCSCCC(=O)O | – | 13.2% (inactive)
NC(=O)NNc1ccccc1 | inactive | –
O=P(O)(O)O | inactive | –
O=C1c2ccccc2C(=O)C1c1nc2ccccc2c(Br)c1O | – | 0.995% (inactive)
c1cnccn1 | – | 3.38% (inactive)
CCCCCCCCCCCC(C)=O | – | 0.0016% (inactive)

Compound | Potency | activity change, negative = cytotoxicity
CN1CCC(=C2c3ccccc3CCc3cccnc32)CC1 | – | 15.7% [at 42.5 µM] (inactive)
c1ccc(C(O[C@H]2CCCN(CCc3ccc4c(c3)OCO4)C2)c2ccccc2)cc1 | – | 1.67% [at 42.5 µM] (inactive)
CCN(CC)CCNC(=O)c1ccc(NC(C)=O)cc1 | – | 8.14% [at 42.5 µM] (inactive)
COCCCCCCCCOCCC[Si](C)(O[Si](C)(C)C)O[Si](C)(C)C | – | -0.196% (inactive)
CC(C(=O)O)c1ccc(-c2ccccc2)c(F)c1 (stereo not given) | – | -7.53% (inactive)
CCC(C)(C)CC | – | -14.1% (inactive)
C=C(C)C1CC=C(C)CC1 (stereo not given) | inactive | –
Cc1cccc(C)c1NC(=O)c1cc(S(N)(=O)=O)c(Cl)cc1O | – | 5.22% [at 42.5 µM] (inactive)
C[C@H](CCC(=O)O)[C@H]1CC[C@H]2[C@@H]3CC[C@@H]4C[C@H](O)CC[C@]4(C)[C@H]3C[C@H](O)[C@]12C | – | 18.4% (inactive)
Nc1cccc(C(F)(F)F)c1 | – | 22.8% (inactive)
N[C@@H](CSSC[C@H](N)C(=O)O)C(=O)O | – | 11.2% [at 0.349 µM] (inactive)
NC(=O)N/N=C/c1ccc([N+](=O)[O-])o1 | inactive | –
CCCCCCCCCCCCCCCCCO | – | -1.37% [at 18.9 µM] (inactive)
COc1ccc2c(c1OC)C(=O)O[C@@H]2[C@H]1c2c(cc3c(c2OC)OCO3)CCN1C | – | 2.71% [at 42.5 µM] (inactive)
O=C(CCCN1CCN(c2ccc(F)cc2)CC1)NC1c2ccccc2CSc2ccccc21 (stereo not given) | – | 1.37% [at 42.5 µM] (inactive)
CC(C)C(=O)C(C)C | – | 0.0592% (inactive)
CC(=O)Nc1ccc(OCCOCCOc2ccc(NC(C)=O)cc2)cc1 | – | -12.6% [at 42.5 µM] (inactive)
CC1(C)Oc2ccc(C#N)cc2[C@@H](N2CCCC2=O)[C@@H]1O | – | -9.75% [at 42.5 µM] (inactive)
C[C@]12CC[C@@H]3c4ccc(O)cc4CC[C@H]3[C@@H]1C[C@@H](O)[C@@H]2O | – | 9.23% (inactive)
NC(=O)c1ncn([C@@H]2O[C@H](CO)[C@@H](O)[C@H]2O)c1N | – | 4.16% [at 42.5 µM] (inactive)
